From PubChem
An excerpt weighted towards active compounds, which were near 3.7% of everything screened.
CHT inh – inhibits the human high affinity choline transporter; AID 488975; B-score at 10 µM; CHT-expressing cells, membrane potential dye, choline response; active compounds read low; actives 0.86% (n = 310,000); Q9GZV3;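 active = B-score over 3 SD under the library average, and starting fluorescence ratio not unusually high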;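 also: choline stimulus applied at its EC90 after an EC20 pre-addition; B-score computed on integrated fluorescence ratio after choline addition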
CHT allo act – allosterically activates the human high affinity choline transporter | actives 0.49% (n = 310,000) | AID 488977 | Q9GZV3 | CHT-expressing cells, membrane potential dye, choline EC20; active compounds read high; LV-AA mutant CHT in HEK293 cells | B-score at 10 µM;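 active = initial fluorescence not abnormally high and integrated response B-score, plate-corrected, over 3 SD above library mean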
Kir21 inh – inhibitors of mouse Kir2.1 inward-rectifier potassium channel; P35561; HEK293-Kir2.1, FluxOR thallium flux fluorescence; active compounds read low; B-score at 10 µM; actives 0.85% (n = 310,000); AID 1672;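 active = fluorescence ratio B-score at or below minus 3 SD of library scores, with starting-brightness B-score within 2 SD, cut at about -4.2 in these data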;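 also: channel flux triggered by added potassium and thallium sulfate stimulus; B-score of peak minus minimum fluorescence over baseline after thallium stimulus; more negative B-score means stronger Kir2.1 block with less thallium influx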
ANO1 activ – activators or potentiators of mouse TMEM16A chloride channel | Q8BHY3 | HEK293 TMEM16A/YFP-H148Q/I152L, iodide quench fluorescence; active compounds read low | B-score at 10 µM | actives 0.3% (n = 340,000) | AID 623877;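 active = fluorescence-ratio B-score plate-corrected deviation score at least 3 library SD below zero, with starting fluorescence score within 5 deviations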;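 also: channel opened by trigger with iodide after compound preincubation; score built on the fluorescence ratio of max minus min over baseline; more negative score means more quench and so TMEM16A activation or potentiation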
GPR7 antagonist – antagonists of human GPR7 (neuropeptides B/W receptor 1); GPR7-expressing cells, fluorescence antagonist assay; inhibition, % at 4.4 µM; actives 1.1% (n = 290,000); AID 1861; in the data active = inhibition above about 16%, passing the limit was not always enough;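 also: cells stimulated with the agonist NPW; 0% = agonist with vehicle and 100% = vehicle without agonist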
Target sequence (P48145 whole entry, looked up): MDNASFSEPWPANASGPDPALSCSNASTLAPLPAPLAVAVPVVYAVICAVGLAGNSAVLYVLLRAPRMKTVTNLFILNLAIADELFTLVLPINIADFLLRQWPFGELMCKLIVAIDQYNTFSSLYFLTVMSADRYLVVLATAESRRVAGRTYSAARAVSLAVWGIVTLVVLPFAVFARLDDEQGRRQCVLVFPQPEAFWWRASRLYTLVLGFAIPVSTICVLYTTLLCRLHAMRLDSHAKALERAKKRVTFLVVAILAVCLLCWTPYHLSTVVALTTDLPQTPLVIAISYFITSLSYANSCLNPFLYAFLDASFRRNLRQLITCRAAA
ANO1 block – inhibitors of mouse TMEM16A calcium-activated chloride channel; Q8BHY3; HEK293 TMEM16A/YFP iodide influx fluorescence, ionomycin; normalized B-score (activity score, 25-100; higher = stronger inhibition) at 10 µM; actives 1.2% (n = 310,000); AID 588511;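 active = ratio plate-corrected score three or more library SD toward inhibition, starting fluorescence score within five deviations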;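 also: score derived from kinetic fluorescence span divided by baseline fluorescence per well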
CHT inh conf – human CHT inhibition, confirmatory screen. shares compounds with CHT inh. CHT-expressing cells, choline membrane potential dye; LV-to-AA substituted CHT, HEK293 cells. actives 70% (n = 2,400). CHT activity remaining % of control (active compounds read low), % at 10 µM;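 active = choline transporter activity left, mean of duplicates at 10 µM, below buffer-only control mean minus 3 SD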;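 also: depolarization triggered by choline at its EC90 following an EC20 pre-addition; 0% = hemicholinium-3 full block and 100% = buffer-only control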
HEK293 MPD ctr – CHT inhibitor counter-screen hit in parental HEK293 cells. shares compounds with CHT inh. membrane potential dye, choline response; active = decrease or increase beyond buffer ±3SD. membrane potential ratio readout (active if shifted either direction beyond buffer ±3SD; no single direction) at 10 µM. actives 4% (n = 2,400). AID 493222;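 also: parental cells lack the transporter so any hit is non-specific; ratio is peak minus trough fluorescence over baseline after EC90 choline challenge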
Starred values were filed as active, the others as inactive; i = inactive; x = no result shown.

SMILES | CHT inh | CHT allo act | Kir21 inh | ANO1 activ | GPR7 antagonist | ANO1 block | CHT inh conf | HEK293 MPD ctr
COc1ccccc1CN(C(=O)c1ccco1)C(C(=O)NC1CCCC1)c1ccncc1 (stereo not given) | i | i | 0.83 | i | -8 | i | x | x
COc1ccc(C(=O)NC2CC2)cc1OC1CCN(Cc2ccc(F)cc2Cl)CC1 | i | i | 0.11 | i | -1 | i | x | x
O=C(NCc1ccccc1)c1ccccc1NC(=O)C1CCCCC1 | i | i | 0.23 | i | -8 | i | x | x
Cc1cc(=O)[nH]c(-n2nc(C)c(Oc3ccccc3O)c2C)n1 | i | i | 0.13 | i | 1 | i | x | x
CCOCCCn1c(SCC(=O)Nc2cccc(S(=O)(=O)NC3=NCCCCC3)c2)nc2ccccc2c1=O | -6.4* | i | 3.2 | i | 0 | i | i | i
Oc1c(Br)cc(/C=N/NC(=S)NCc2ccco2)cc1Br | -5.1* | i | 0.55 | i | 1 | i | 67%* | i
Fc1ccc(CNc2ccc(N3CCN(Cc4ccccc4)CC3)cc2)cc1 | i | i | -7.1* | i | 1 | i | i | i
Cc1cc(OC(=O)c2ccc(S(=O)(=O)N(C)C)cc2)c([N+](=O)[O-])c(=O)[nH]1 | i | i | 0.03 | i | 2 | i | x | x
COc1ccc(C(=O)N/C(=C\c2ccco2)C(=O)NC2CCS(=O)(=O)C2)cc1 (stereo not given) | i | i | 0.05 | i | 0 | i | x | x
COc1cc(C2Nc3ccc4ncccc4c3C3=C2C(=O)CCC3)ccc1O (stereo not given) | -6.2* | i | -1.3 | i | 0 | i | i | i
COc1ccc(C(=O)NCc2nc(C)c(C)s2)cc1OC1CCN(C(C)C)CC1 | -13* | i | 0.08 | i | -1 | i | 3.8%* | i
O=S(=O)(c1ccc(F)c(F)c1)N1CCN(CCc2ccccc2)CC1 | -6.8* | i | 0.65 | i | -4 | i | 54%* | i
Oc1c(Br)cc(Br)cc1C=NCc1ccc(F)cc1 | -7.1* | i | 1.1 | i | -7 | i | 57%* | i
COc1ccc(CNC(=S)NCc2ccc(F)cc2)cc1 | i | i | -2 | i | -5 | i | x | x
O=C(O)CC(NC(=O)c1sc2ccccc2c1Cl)c1ccc(OC2CCCC2)cc1 (stereo not given) | -5.2* | i | 0.83 | i | 3 | i | 28%* | i
CC(=O)N(CN1C(=O)c2ccccc2C1=O)c1cccc(C)c1 | i | i | -1.4 | i | 11 | i | x | x
Nc1nc(-c2ccco2)nn1S(=O)(=O)c1ccc(Cl)cc1 | i | i | 0.62 | i | -16 | i | x | x
Cc1ccccc1C(=O)c1cccn1CC(=O)NC(C)c1ccccc1 (stereo not given) | -6.8* | i | -4.4* | i | 2 | i | 35%* | i
COc1ccc(CN(C(=O)c2ccc3c(c2)OCCO3)C(C(=O)NC2CCCCC2)c2ccc3ncccc3c2)cc1 (stereo not given) | -9.2* | i | -0.89 | i | -2 | i | 16%* | i
CCCN(CCC)CCNC(=O)C1CCN(S(=O)(=O)c2cccc3nsnc23)CC1 | i | i | 0.95 | i | -10 | i | x | x
Cc1cccc(C(=O)NNC2=C(C(=O)C(F)(F)F)CCC2)c1O | -7.9* | i | 1 | i | -5 | 100* | 37%* | i
O=S(=O)(c1ccccc1)N1CCN(c2nnc(-c3ccccc3)c3ccccc23)CC1 | i | i | 1.8 | i | -7 | i | x | x
CN1CCCC(OC(=O)c2cccc(Cl)c2)C1 (stereo not given) | i | i | 0.49 | i | -12 | i | x | x
COc1cc(C)c(Br)cc1S(=O)(=O)N1CCCC1 | -5.1* | i | -3.6 | i | -6 | i | i | i
CC(/C=C1\SC(=S)N(NS(=O)(=O)c2ccccc2)C1=O)=C\c1ccccc1 | -5.8* | i | 0.06 | i | -14 | i | 55%* | i
SMILES | CHT inh | CHT allo act | Kir21 inh | ANO1 activ | GPR7 antagonist | ANO1 block | CHT inh conf | HEK293 MPD ctr
CC(NC(=O)Cc1ccc(S(=O)(=O)N2CCOCC2)s1)c1ccc(Cl)c(Cl)c1 (stereo not given) | -7.1* | i | -2.6 | i | x | i | 57%* | i
Clc1cccc(CNCCNCc2cccc(Cl)c2)c1 | -7* | i | -4.3* | i | -3 | i | 70%* | i
CN(C)S(=O)(=O)c1cccc(COC(=O)c2ccc3c(c2)OCO3)c1 | i | i | -0.85 | i | 9 | i | x | x
O=C(O)CC(NC(=O)C1c2ccccc2Oc2ccccc21)c1ccc(OC2CCCC2)cc1 (stereo not given) | -5.2* | i | 0.54 | i | 12 | i | i | i
O=C(NC1CCCCCCC1)c1ccc(S(=O)(=O)N2CCCC2)cc1 | -11* | i | 0.06 | i | 9 | i | 44%* | i
COc1ccccc1N1CCN(CCCN=C2CC(=O)N(C)C(=O)N2C)CC1 | x | x | x | i | x | x | x | x
Cc1ccc(S(=O)(=O)CS(=O)(=O)c2ccc(C)cc2)cc1 | x | x | x | i | x | x | x | x
Cc1ccc(C(=O)Nc2ccc(S(=O)(=O)NC3=NCCCCC3)cc2)c(C)c1 | -5.9* | i | 0.57 | i | x | i | 19%* | i
CC(C)c1ccc(/C=C(\NC(=O)c2ccccc2)C(=O)NCCCn2ccnc2)cc1 | -8.2* | i | -1.3 | i | 9 | i | 23%* | i
CSCCCNC(=O)c1ccc(OC2CCN(CCc3ccccc3)CC2)cc1 | -6* | i | -0.41 | i | -15 | i | 51%* | 4.8*
COc1ccc(-n2c(-c3ccc(Br)cc3)n[nH]c2=S)cc1 | i | i | 1.2 | i | -2 | i | x | x
CCCCn1nc2cc(C(=O)N[C@H](C)C3CCCCC3)ccc2c1OCC | -11* | i | 0.03 | i | -10 | i | 5.4%* | i
C=CCOc1ccccc1CNCCc1ccc(S(N)(=O)=O)cc1 | i | i | -0.84 | i | 6 | i | x | x
COc1cc(OC)c(NC(=O)C2CCN(S(=O)(=O)c3ccc4c(c3)CC(C)N4C(C)=O)CC2)cc1Cl (stereo not given) | i | i | -0.26 | i | -5 | i | x | x
O=C(Nc1ccc(S(=O)(=O)Nc2cnc3ccccc3n2)cc1)c1ccc(Cl)c([N+](=O)[O-])c1 | -6.1* | i | 1.5 | i | -17 | i | 60%* | i
O=C(COc1ccc(Cl)cc1Br)OCC(=O)c1ccc[nH]1 | x | x | x | i | x | x | x | x
COc1cc(OC)c2c(-c3ccccc3)cc(=O)oc2c1C(CCN1CCCCC1)c1ccc2c(c1)OCO2 (stereo not given) | -9.5* | i | -4 | i | x | i | 45%* | i
